For part of these data: Entries with a potency or affinity are not part of this list. Activity calls are given as the source filed them.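 How the source made its calls, unless noted: active means earlier screen potentiator hit that boosts the TRPC4 ion channel at some dose, with a dose response; inactive means no potentiation, no dose response, or not a prior hit.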
Columns and labels:
[1] = tested on: TRPC4 beta (transient receptor potential cation channel C4), mouse; assay: TRPC4 cation channel opening, retest – cell-based, Fluo4 calcium, HEK293 TRPC4beta/mu-opioid, duplicates, 10 µM, confirmation (AID 2426;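 active means fluorescence ratio normalized to control raised more than 50% in primary screen plus both repeat runs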); settings: Fluo4 calcium fluorescence, at 10 µM; active compounds read high
[2] = tested on: transient receptor potential cation channel C4 beta (TRPC4), mouse; assay: TRPC4 cation channel opening, second retest – cell-based, second round, Fluo4, HEK293 TRPC4beta/mu-opioid, 1 µM, confirmation (AID 2461;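 active means primary screen active and over 50% activation in each of two duplicate runs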); settings: Fluo4 calcium fluorescence, at 1 µM; active compounds read high
[3] = tested on: TRPC4 (transient receptor potential cation channel C4 beta), mouse; assay: potentiation of DAMGO EC20 TRPC4 response – cell-based, second round, Fluo-4, HEK293 TRPC4beta/mu-opioid, 1 µM, confirmation (AID 2554;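 active means primary screen hit whose fluorescence ratio, in both repeats, exceeds the weak agonist control mean by 3 SD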); settings: DAMGO EC20, Fluo-4 calcium flux, at 1 µM; active compounds read high
[4] = tested on: TRPC4 beta (transient receptor potential cation channel C4), mouse; assay: potentiation of DAMGO EC20 TRPC4 response – cell-based, Fluo-4, HEK293 TRPC4beta/mu-opioid, confirmation (AID 2555;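 active means primary screen hit whose calcium fluorescence ratio, in both repeats, exceeds the weak agonist control mean by 3 SD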); settings: DAMGO EC20, Fluo-4 calcium flux, at 10 µM; active compounds read high
[5] = molecular target: Short transient receptor potential channel 4 (Mus musculus) (UniProt Q9QUQ5); assay: blockers of DAMGO-evoked TRPC4 calcium flux – cell-based, Fluo4, HEK293 TRPC4beta/mu-opioid, confirmation (AID 2636;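 active means calcium signal cut by more than 3 SD below the full-agonist control yet still positive, in both repeats and the earlier primary screen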); settings: at 10 µM; active compounds read high
Chain of Short transient receptor potential channel 4 (Mus musculus) (Q9QUQ5 whole entry, looked up): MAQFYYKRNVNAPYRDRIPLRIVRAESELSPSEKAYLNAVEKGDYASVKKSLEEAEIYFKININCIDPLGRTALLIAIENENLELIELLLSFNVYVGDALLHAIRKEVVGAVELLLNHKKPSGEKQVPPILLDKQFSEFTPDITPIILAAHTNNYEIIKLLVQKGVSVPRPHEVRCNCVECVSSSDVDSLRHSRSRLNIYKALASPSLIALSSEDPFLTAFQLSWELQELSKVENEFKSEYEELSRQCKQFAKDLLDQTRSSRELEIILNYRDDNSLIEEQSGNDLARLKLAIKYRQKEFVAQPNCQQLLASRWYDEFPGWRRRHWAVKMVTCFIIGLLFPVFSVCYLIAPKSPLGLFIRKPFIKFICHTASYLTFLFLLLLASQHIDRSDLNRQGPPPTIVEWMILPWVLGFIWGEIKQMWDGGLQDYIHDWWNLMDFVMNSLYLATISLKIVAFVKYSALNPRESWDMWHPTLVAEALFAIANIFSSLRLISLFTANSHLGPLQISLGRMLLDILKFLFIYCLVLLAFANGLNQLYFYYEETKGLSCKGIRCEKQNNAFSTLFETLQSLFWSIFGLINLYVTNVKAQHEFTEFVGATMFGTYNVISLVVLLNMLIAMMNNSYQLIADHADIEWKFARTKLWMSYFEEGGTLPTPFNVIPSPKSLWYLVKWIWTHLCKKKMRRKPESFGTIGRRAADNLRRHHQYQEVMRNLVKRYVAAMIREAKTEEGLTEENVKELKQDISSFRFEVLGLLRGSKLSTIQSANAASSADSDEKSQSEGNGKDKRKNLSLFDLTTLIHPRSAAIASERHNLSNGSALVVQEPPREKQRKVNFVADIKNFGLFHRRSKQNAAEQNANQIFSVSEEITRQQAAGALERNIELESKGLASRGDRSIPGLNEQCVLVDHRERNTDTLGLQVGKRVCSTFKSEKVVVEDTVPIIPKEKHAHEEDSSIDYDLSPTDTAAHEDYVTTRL

[6] = molecular target: Short transient receptor potential channel 4 (Mus musculus) (UniProt Q9QUQ5); assay: blockers of DAMGO-evoked TRPC4 calcium flux – cell-based, second round, Fluo4, HEK293 TRPC4beta/mu-opioid, 1 µM, confirmation (AID 2637;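 active means calcium signal ratio cut to more than 3 SD under the fully stimulated control mean yet still positive, in both repeats and the primary screen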); settings: at 1 µM; active compounds read high
[7] = molecular target: Short transient receptor potential channel 4 (Mus musculus) (UniProt Q9QUQ5); assay: calcium entry via TRPC4 opening agents – cell-based, HEK293 TRPC4/mu-opioid, Fluo-4 calcium, dose response (AID 434937;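 active means primary screen activator hit with a dose response curve and TRPC4 channel activation at any tested dose; inactive means no activation, no dose response, or not a primary hit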)
[8] = molecular target: Short transient receptor potential channel 4 (Mus musculus) (UniProt Q9QUQ5); assay: potentiation of DAMGO-evoked TRPC4 calcium signal – cell-based, HEK293 TRPC4/mu-opioid, Fluo-4 calcium, EC20 DAMGO, dose response (AID 434941);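 further: calcium entry triggered by an EC20 dose of DAMGO at the co-expressed mu-opioid receptor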
[9] = molecular target: Short transient receptor potential channel 4 (Mus musculus) (UniProt Q9QUQ5); assay: block of DAMGO-driven TRPC4 calcium entry – cell-based, HEK293 TRPC4/mu-opioid, Fluo-4 calcium, dose response (AID 434942;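 active means primary screen inhibitor hit that blocks the TRPC4 channel at some tested dose, yielding a dose curve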)
[10] = molecular target: Short transient receptor potential channel 6 (Mus musculus) (UniProt Q61143); assay: TRPC6 blockade by TRPC4 inhibitor hits – cell-based, HEK293, membrane potential dye, duplicate, selectivity assay for TRPC4 inhibitor project, confirmation (AID 434948;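 active means active in primary screen and both duplicates, each dropping signal beyond three positive-control SD with fluorescence still positive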); settings: HEK293 TRPC6, membrane potential dye fluorescence, at 10 µM, stimulated with maximal-effect acetylcholine; active compounds read high
Chain of Short transient receptor potential channel 6 (Mus musculus) (Q61143 whole entry, looked up): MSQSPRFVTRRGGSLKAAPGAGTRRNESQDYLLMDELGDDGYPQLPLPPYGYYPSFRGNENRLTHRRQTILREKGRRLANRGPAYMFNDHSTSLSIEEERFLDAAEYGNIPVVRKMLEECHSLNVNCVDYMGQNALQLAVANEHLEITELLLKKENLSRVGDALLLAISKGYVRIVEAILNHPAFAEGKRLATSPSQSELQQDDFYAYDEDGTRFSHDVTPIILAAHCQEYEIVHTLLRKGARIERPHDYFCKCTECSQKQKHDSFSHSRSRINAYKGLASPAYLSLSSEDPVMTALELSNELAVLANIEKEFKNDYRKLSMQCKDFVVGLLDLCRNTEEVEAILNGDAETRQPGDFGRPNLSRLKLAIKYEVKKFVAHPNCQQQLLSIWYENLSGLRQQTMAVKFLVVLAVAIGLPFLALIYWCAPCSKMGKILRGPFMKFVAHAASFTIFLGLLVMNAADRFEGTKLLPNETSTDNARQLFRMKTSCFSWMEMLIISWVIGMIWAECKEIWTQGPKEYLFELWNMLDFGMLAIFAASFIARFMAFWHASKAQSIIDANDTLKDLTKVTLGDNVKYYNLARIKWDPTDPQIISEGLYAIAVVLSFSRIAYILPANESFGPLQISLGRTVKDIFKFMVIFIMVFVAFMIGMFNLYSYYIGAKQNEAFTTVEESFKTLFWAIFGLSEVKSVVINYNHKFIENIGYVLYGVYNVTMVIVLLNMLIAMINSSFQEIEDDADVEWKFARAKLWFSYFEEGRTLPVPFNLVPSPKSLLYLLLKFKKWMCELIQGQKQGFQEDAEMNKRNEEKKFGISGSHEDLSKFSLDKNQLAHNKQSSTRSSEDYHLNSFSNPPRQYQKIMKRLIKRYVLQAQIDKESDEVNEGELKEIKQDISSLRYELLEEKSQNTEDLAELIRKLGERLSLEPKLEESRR

[11] = molecular target: Short transient receptor potential channel 6 (Mus musculus) (UniProt Q61143); assay: TRPC6 opening by TRPC4 activator hits – cell-based, HEK293, membrane potential dye, duplicate, selectivity assay for TRPC4 activator project, confirmation (AID 434950;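 active means membrane potential signal rise above negative control mean plus 3 SD in both duplicates, also active in the earlier TRPC4 screen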;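 on activation: 0% = buffer only wells and 100% = acetylcholine maximal-effect wells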); settings: HEK293 TRPC6, membrane potential fluorescence, at 10 µM; activation: active compounds read high; outcome: activation
[12] = molecular target: Short transient receptor potential channel 6 (Mus musculus) (UniProt Q61143); assay: positive modulators of mouse TRPC6 channel – HEK293 cells, membrane potential dye, duplicate, selectivity assay for TRPC4 potentiator project, confirmation (AID 434952;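 active means compound raising the membrane signal above positive-control mean plus 3 SD in both repeats, and a primary screen hit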); settings: HEK293 TRPC6, membrane potential dye fluorescence, at 10 µM, maximal acetylcholine added after compound; active compounds read high
[13] = molecular target: Short transient receptor potential channel 4 (Mus musculus) (UniProt Q9QUQ5); assay: calcium flux activators in TRPC4/5HT1a cells, counter-screen for TRPC4 activator project, cell-based, second counter screen, HEK293 TRPC4/5HT1a, Fluo-4 (AID 434977;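 active means calcium signal rise above buffer-control mean plus 5 SD in both duplicates, and also a hit in the primary screen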;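 on activation: plate controls were assay buffer for no effect and maximal serotonin response for full effect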); settings: Fluo-4 calcium flux, at 10 µM; active compounds read high
[14] = serotonin-gated TRPC4 signal block – cell-based, second counter screen, HEK293 TRPC4/5HT1a, Fluo-4, counter-screen for TRPC4 inhibitor project, confirmation (AID 434978;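 active means primary screen active whose calcium signal fell more than 3 SD beyond the full-serotonin control mean in both duplicate plates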;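 on outcome: serotonin given first at submaximal then at maximal dose after compound preincubation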); settings: Fluo-4 calcium flux, at 10 µM, serotonin added to trigger calcium flux; active compounds read high
[15] = tested on: TRPC4 (mouse), co-expressed with 5HT1a in HEK293; assay: enhancement of serotonin-evoked TRPC4 response – cell-based, second counter screen, HEK293 TRPC4/5HT1a, Fluo-4, counter-screen for TRPC4 potentiator project, confirmation (AID 434979;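 active means signal rise over 3 SD above mean of control wells given weak agonist, in both repeats and first screen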); settings: Fluo-4 calcium flux, at 10 µM, serotonin added at its EC20 dose; active compounds read high
[16] = nonspecific calcium rise without TRPC4 – cell-based, HEK293 mu-opioid receptor line, counter-screen for TRPC4 activator project, confirmation (AID 449723;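 active means hit in primary screen, with calcium signal over 5 SD above buffer well mean in both duplicates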;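 further: counter screen cells carry the mu-opioid receptor alone and lack TRPC4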); settings: HEK293 mu-opioid cells, Fluo-4 calcium fluorescence, at 10 µM; active compounds read high
[17] = nonspecific potentiation of DAMGO calcium response – cell-based, HEK293 mu-opioid receptor line, counter-screen for TRPC4 allosteric potentiator project, confirmation (AID 449724;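 active means calcium signal rise more than 3 SD above the low-dose agonist control mean, in both duplicate plates and the primary screen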); settings: HEK293 mu-opioid receptor cells, Fluo-4 calcium flux, at 10 µM, compound added before EC20 DAMGO stimulus; active compounds read high

CCCCN(C(=O)c1cccc2c(=O)c(C)c(-c3ccccc3)oc12)c1ccccc1
inactive: outcome [1] | outcome [2] | outcome [3] | outcome [5] | outcome [6] | outcome [7] | outcome [8] | outcome [9] | outcome [10] | outcome [11] | outcome [12] | outcome [13] | outcome [14] | outcome [16] | outcome [17]
active: potentiation [4] 15% | potentiation [15] 12.4%

Cc1nn2c(N3CCN(C)CC3)c3c(nc2c1-c1ccccc1)CCCC3
inactive: outcome [1] | outcome [2] | outcome [3] | outcome [4] | outcome [5] | outcome [6] | outcome [7] | outcome [8] | outcome [9] | outcome [10] | outcome [11] | outcome [12] | outcome [13] | outcome [14] | outcome [15] | outcome [16] | outcome [17]

O=C(c1ccccc1F)N1CCN(c2ccc([N+](=O)[O-])c3cccnc23)CC1
inactive: outcome [1] | outcome [2] | outcome [3] | outcome [5] | outcome [6] | outcome [7] | outcome [8] | outcome [9] | outcome [10] | outcome [11] | outcome [12] | outcome [13] | outcome [14] | outcome [16] | outcome [17]
active: potentiation [4] 18% | potentiation [15] 16.5%

O=c1[nH][nH]c(-c2ccccc2)c1C=Nc1ccc(F)cc1F
inactive: outcome [1] | outcome [2] | outcome [3] | outcome [5] | outcome [6] | outcome [7] | outcome [8] | outcome [9] | outcome [10] | outcome [11] | outcome [12] | outcome [13] | outcome [14] | outcome [16] | outcome [17]
active: potentiation [4] 119% | potentiation [15] 86%

Cc1ccc(NC(=O)C2CCC(CNC(=O)[C@@H]3Cc4ccccc4CN3)CC2)cc1 (stereo not given in full)
inactive: outcome [1] | outcome [2] | outcome [3] | outcome [4] | outcome [5] | outcome [6] | outcome [7] | outcome [8] | outcome [9] | outcome [10] | outcome [11] | outcome [12] | outcome [13] | outcome [14] | outcome [15] | outcome [16] | outcome [17]

OC1(c2ccc(Br)cc2)CN(c2ccccc2)C2=[N+]1CCS2 (stereo not given)
active: activation [11] 36.5%
inactive: outcome [1] | outcome [2] | outcome [3] | outcome [4] | outcome [5] | outcome [6] | outcome [7] | outcome [8] | outcome [9] | outcome [10] | outcome [12] | outcome [13] | outcome [14] | outcome [15] | outcome [16] | outcome [17]

O=C(C1CCCN(Cc2cccc(Cl)c2)C1)N1CCCCC1 (stereo not given)
inactive: outcome [1] | outcome [2] | outcome [3] | outcome [4] | outcome [5] | outcome [6] | outcome [7] | outcome [8] | outcome [9] | outcome [10] | outcome [11] | outcome [12] | outcome [13] | outcome [14] | outcome [15] | outcome [16] | outcome [17]

O=C1Cc2ccccc2Sc2c(OCCN3CCCCC3)cccc21
inactive: outcome [1] | outcome [2] | outcome [3] | outcome [4] | outcome [5] | outcome [6] | outcome [7] | outcome [8] | outcome [9] | outcome [10] | outcome [11] | outcome [12] | outcome [13] | outcome [14] | outcome [15] | outcome [16] | outcome [17]

CCn1cc(CN2CCC(n3nccc3NC(=O)CCOc3ccccc3)CC2)c(C)n1
inactive: outcome [1] | outcome [2] | outcome [3] | outcome [4] | outcome [5] | outcome [6] | outcome [7] | outcome [8] | outcome [9] | outcome [10] | outcome [11] | outcome [12] | outcome [13] | outcome [14] | outcome [15] | outcome [16] | outcome [17]

O=C(C1CCN(S(=O)(=O)c2cccnc2)CC1)N1CCN(c2ccc(Cl)cc2)CC1
inactive: outcome [1] | outcome [2] | outcome [3] | outcome [4] | outcome [5] | outcome [6] | outcome [7] | outcome [8] | outcome [9] | outcome [10] | outcome [12] | outcome [15] | outcome [16] | outcome [17]
active: activation [11] 35.5% | activation [13] 29.8% | inhibition [14] 42.4%

COCCn1c(SCC(=O)Nc2ccc(S(=O)(=O)N3CCOCC3)cc2)nc2ccccc21
inactive: outcome [1] | outcome [2] | outcome [3] | outcome [5] | outcome [6] | outcome [7] | outcome [8] | outcome [9] | outcome [10] | outcome [11] | outcome [12] | outcome [13] | outcome [14] | outcome [16] | outcome [17]
active: potentiation [4] 12% | potentiation [15] 26.5%

CCCCCCCCCCOC(=O)Cn1c(COc2ccccc2)[n+](C)c2ccccc21
inactive: outcome [1] | outcome [2] | outcome [3] | outcome [4] | outcome [5] | outcome [6] | outcome [7] | outcome [8] | outcome [9] | outcome [10] | outcome [11] | outcome [12] | outcome [13] | outcome [14] | outcome [15] | outcome [16] | outcome [17]

CCCCN1C(=O)C(=O)N(CC(=O)Nc2cc(OCC)c(N3CCOCC3)cc2OCC)C1=O
inactive: outcome [1] | outcome [2] | outcome [3] | outcome [4] | outcome [5] | outcome [6] | outcome [7] | outcome [8] | outcome [9] | outcome [10] | outcome [11] | outcome [12] | outcome [13] | outcome [14] | outcome [15] | outcome [16] | outcome [17]

Cc1cc(C)c(S(=O)(=O)N2CCN(C)CC2)c(C)c1
inactive: outcome [1] | outcome [2] | outcome [4] | outcome [5] | outcome [6] | outcome [7] | outcome [8] | outcome [9] | outcome [10] | outcome [11] | outcome [12] | outcome [13] | outcome [14] | outcome [16] | outcome [17]
active: potentiation [3] 9% | potentiation [15] 12.4%

CCn1c2ccc(F)cc2c2nnc(NN)nc21
active: potentiation [3] 27% | potentiation [4] 73%
inactive: outcome [1] | outcome [2] | outcome [5] | outcome [6] | outcome [7] | outcome [8] | outcome [9] | outcome [10] | outcome [11] | outcome [12] | outcome [13] | outcome [14] | outcome [15] | outcome [16] | outcome [17]
